Hits are enriched below; roughly 7.2% of the tested compounds scored in any of these assays.
FMDV inh = antivirals against foot and mouth disease virus | Potency, µM (doses to about 57.9 µM), for the others: at the top dose activity change, negative = inhibition, usual class: inhibitors | 410,000 compounds, 1.2% hits | AID 1159524 | FMDV antiviral cell-based qHTS; calls by dose curve; tested in HEK293T cells; further: read-out not given here; nearly all actives have a fitted effect of over 45% in size
Marburg entry inh = blocks Marburg virus binding to or entry into cells; AID 540276; 300,000 compounds, 1.8% hits; Potency, µM (highest dose often 37.8 µM), without a hit: at the highest dose activity change, negative = inhibition, usual class: inhibitors; Marburg virus pseudotyped entry inhibition, cell reporter; calls by dose curve; tested in HEK293 cells
RE007 growth inh = less growth of the S. pombe RE007 Vpr strain; Potency, µM (doses to about 92.2 µM), for the others: at the top dose activity change, negative = less growth, actives largely listed as inhibitors; S. pombe RE007 Vpr strain, BacTiter-Glo ATP luminescence, 24 h; 360,000 compounds, 0.21% hits; active means well fitted falling curve with a large enough effect; inconclusive means small, poorly fitted or top-dose-only effect; inactive means no such curve, though single readings can be large or run the other way; further: nearly all actives have a fitted effect of over 50% in size
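Fission yeast RE007 carrying one integrated HIV-1 vpr copy, seeded at OD 0.01 in PMG+AL medium with 23 nL pinned compound. Grown 24 h at 30 degrees; viability read by BacTiter-Glo luminescence after 5 min.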
Sm TGR inh = S. mansoni TGR enzyme inhibition; Potency, µM (titrated, usually from 114 µM), without a hit: top-dose activity change, negative = inhibition, most hits filed as inhibitors; AID 485364; Q962Y6; 360,000 compounds, 3% hits; purified TGR, DTNB reduction, TNB absorbance 405 nm; further: nearly all actives have a fitted effect of over 60% in size
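Kinetic colorimetric format: TGR-catalysed, NADPH-driven DTNB reduction monitored via TNB absorbance. Enzyme dispensed at 20 nM; compound exposure 15 min at room temperature before reaction start.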
HCV inhibitor = inhibitors of hepatitis C virus infection; Huh7.5.1 HCVcc-Cre infection, luciferase reporter, 44 h; Potency, µM (series often up to 41.8 µM), for inactives: top-dose activity change, negative = inhibition, most hits filed as inhibitors; 340,000 compounds, 3.4% hits
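HCVcc-Cre virus at an moi near 0.5 was added right after compound to cells cultured 4 h from seeding (1,000 cells/well). Luciferase activity was determined 44 h later, 15 min after substrate addition at RT.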
Lassa entry inh = Lassa virus entry inhibition; Lassa virus pseudotype entry inhibition, cell reporter; Potency, µM (top dose mostly 37.9 µM), inactives show at the highest dose activity change, negative = inhibition, actives largely listed as inhibitors; 300,000 compounds, 1.2% hits; AID 540256; calls by dose curve; tested in HEK293 cells; further: nearly all actives have a fitted effect of over 50% in size
Starred values were filed as active, the others as inactive; [ ] = another dose, or the depositor's remark. Unless noted, the call rests on the fitted dose curve; in most records, active means well fitted curve in the direction sought with a large enough effect; inconclusive means small, poorly fitted or top-dose-only effect, or another doubt; inactive means no such curve, though single readings can be large; an effect the other way counts as inactive or inconclusive. On the % scale 0 is the no-effect control and ±100 the full control effect; potency means the concentration at half of the fitted maximal effect.

How did COc1ccc(-c2cccc(NS(=O)(=O)c3cc(C)c(Cl)cc3C)c2)nn1 do in these assays?
FMDV inh: 23%; Sm TGR inh: -3%; Lassa entry inh: -20%[46.1 µM]

Results for Cc1ccc(CCNC(=O)C2CCN(S(=O)(=O)c3ccc4c(ccn4C)c3)CC2)cc1 ?
FMDV inh: -22%; Sm TGR inh: -2%; Lassa entry inh: -19%[46.1 µM]

Results for C=CCn1c(SCC(C)=O)nc2scc(-c3ccc(C)o3)c2c1=O ?
FMDV inh: 75%; Marburg entry inh: 24%; RE007 growth inh: 2%; Sm TGR inh: 16µM*; HCV inhibitor: -24%; Lassa entry inh: -12%

Results for Cc1ccc(-n2ncc3c(Nc4cccc(C(F)(F)F)c4)ncnc32)cc1C ?
FMDV inh: -5%; Sm TGR inh: 21%; Lassa entry inh: inconclusive

What do the screens show for `CCN(C(=O)C1CCN(S(=O)(=O)c2cc(Br)cc3c2N(C(C)=O)CC3)CC1)c1cccc(C)c1`?
FMDV inh: -27%; Marburg entry inh: inconclusive; Sm TGR inh: 12%; Lassa entry inh: -24%[46.1 µM]

How did N#CCC(=O)N/N=C/c1c(-c2ccccc2)n(-c2ccccc2)c2ccccc12 do in these assays?
FMDV inh: inconclusive; Marburg entry inh: inconclusive; RE007 growth inh: 2%; Sm TGR inh: -3%; HCV inhibitor: 14µM*; Lassa entry inh: inconclusive

Results for COc1cccc(C2c3[nH]c4ccccc4c3C[C@H]3C(=O)N(c4ccccc4C(=O)N4CCC[C@H]4C(=O)O)C(=O)N23)c1 (stereo partly specified) ?
FMDV inh: -18%; RE007 growth inh: 0%; Sm TGR inh: 0%; HCV inhibitor: 2.2µM*

How did FC(F)(F)c1ccc2c(c1)C1C=CCC1C(c1ccncc1)N2 (stereo unspecified) do in these assays?
FMDV inh: inconclusive; Marburg entry inh: inconclusive; RE007 growth inh: 5%; Sm TGR inh: -25%; HCV inhibitor: inconclusive; Lassa entry inh: inconclusive

What do the screens show for `Cc1cccc(-n2c(SCc3cc(=O)n4ccsc4n3)nc3ccccc32)c1`?
FMDV inh: 0%; Marburg entry inh: 9%; RE007 growth inh: 7%; Sm TGR inh: 2%; HCV inhibitor: 7.9µM*; Lassa entry inh: 22%

Results for COC(=O)c1cc(NC(=S)NC(=O)c2ccccc2)ccc1N1CCOCC1 ?
FMDV inh: -18%; RE007 growth inh: -18%; Sm TGR inh: 25µM*; HCV inhibitor: inconclusive

What do the screens show for `CCOC(=O)c1ccc(N2C(=O)c3[nH]nc(-c4ccc(C)cc4)c3C2c2ccc(O)cc2)cc1` (stereo unspecified)?
FMDV inh: 32µM*; Marburg entry inh: 10µM*; Sm TGR inh: 2%; Lassa entry inh: inconclusive

What do the screens show for `COc1cc(CN2CCCCC2C(=O)Nc2ccc(Oc3ccccc3)nc2)ccc1O` (stereo unspecified)?
FMDV inh: 5%; Marburg entry inh: -9%; RE007 growth inh: -10%; Sm TGR inh: 1.8µM*; HCV inhibitor: -3%; Lassa entry inh: -1%

Results for CCOc1ccc(CCNC(=O)Cn2c(-c3cccs3)cc3ccccc32)cc1 ?
FMDV inh: -1%; Sm TGR inh: 1%; Lassa entry inh: -20%[46.1 µM]

What do the screens show for `CCOC(=O)c1c(NC(=O)CSc2nnnn2C)sc(C)c1-c1ccc(C)cc1`?
FMDV inh: inconclusive; Marburg entry inh: 23µM*; RE007 growth inh: 0%; Sm TGR inh: 7%; HCV inhibitor: inconclusive; Lassa entry inh: inconclusive

How did COc1cccc(-c2nnc3n2N=C(c2cc(OC)ccc2OC)CS3)c1 do in these assays?
FMDV inh: -8%; Marburg entry inh: inconclusive; RE007 growth inh: 3%; Sm TGR inh: -1%; HCV inhibitor: 10µM*; Lassa entry inh: inconclusive

How did C/C(=N/NC(=O)c1cccs1)c1ccc(NC(=O)COc2ccc(Cl)cc2)cc1 do in these assays?
FMDV inh: -4%; Marburg entry inh: inconclusive; RE007 growth inh: -14%; Sm TGR inh: -5%; HCV inhibitor: inconclusive; Lassa entry inh: 10µM*

Assay outcomes deposited in PubChem BioAssay by National Center for Advancing Translational Sciences (NCATS).
